Screening data (PubChem BioAssay)
FMDV antiviral: antivirals against foot and mouth disease virus. FMDV antiviral cell-based qHTS. Potency, µM (titrated, usually from 57.9 µM), for inactives: at the top dose activity change, negative = inhibition, actives largely listed as inhibitors. 1.2% of 410,000 active. AID 1159524; calls by dose curve; tested in HEK293T cells; also: read-out not given here; potency is read from the fitted curve at half-maximal effect; % is scaled to controls: 0 for no effect and ±100 for the full control effect; nearly all actives have a fitted effect of over 45% in size
HCMV inh: human cytomegalovirus inhibition. HFF cells, HCMV-luciferase reporter, 72 h; active compounds read low. activity change, negative = inhibition, % at 57.5 µM. 4.5% of 410,000 active. AID 1259415; in the data active = activity change below about -60%; inconclusive = no clear call, values can overlap the other calls; inactive = above about -39%; also: % is scaled to controls: 0 for no effect and ±100 for the full control effect
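Luciferase read-out from HCMV-luciferase-infected HFFs (MOI 1 PFU/cell) 72 h post infection at 37C; compounds added after 16 h cell attachment; activity normalized between buffer-only basal and Salinomycin (10uM) inhibitor controls.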
HCV inh: inhibitors of hepatitis C virus infection; Huh7.5.1 HCVcc-Cre infection, luciferase reporter, 44 h; Potency, µM (titrated, usually from 41.8 µM), inactives show at the highest dose activity change, negative = inhibition, usual class: inhibitors; 3.4% of 340,000 active; also: potency is read from the fitted curve at half-maximal effect; % is scaled to controls: 0 for no effect and ±100 for the full control effect
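Cells (1,000/well) were plated 4 h before compound, then infected with HCVcc-Cre virus (~0.5 moi). After 44 h further culture, infection was read as luciferase luminescence following a 15 min substrate incubation at room temperature.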
VACV Venus inh: inhibitors of vaccinia virus (Venus reporter) | Vaccinia virus Venus reporter expression, fluorescence | Potency, µM (top dose mostly 36.5 µM), inactives show at the top dose activity change, negative = inhibition, most hits filed as inhibitors | 0.46% of 330,000 active | AID 720580; calls by dose curve; tested in A549 cells; also: potency is read from the fitted curve at half-maximal effect; % is scaled to controls: 0 for no effect and ±100 for the full control effect; nearly all actives have a fitted effect of over 30% in size
Vaccinia mCherry: vaccinia inhibition (mCherry reporter) | Potency, µM (doses to about 36.5 µM), for inactives: at the highest dose activity change, negative = inhibition, usual class: inhibitors | 0.63% of 310,000 active | Vaccinia virus mCherry reporter infection, fluorescence; calls by dose curve; tested in A549 cells; also: potency is read from the fitted curve at half-maximal effect; % is scaled to controls: 0 for no effect and ±100 for the full control effect; nearly all actives have a fitted effect of over 35% in size
HCV confirm: HCV inhibition, cherry-pick confirmation; Potency, µM (highest dose often 41.8 µM), inactives show at the highest dose activity, negative = inhibition, actives largely listed as inhibitors; shares compounds with HCV inh; 78% of 640 active; HCVcc-Cre infectious virus cell assay, luciferase, inhibition; AID 720575; also: potency is read from the fitted curve at half-maximal effect; nearly all actives have a fitted effect of over 80% in size
HCV host tox: host cell cytotoxicity counter-screen for HCV inhibitors | HCV host cell line cytotoxicity counterscreen | shares compounds with HCV inh | Potency, µM (highest dose often 41.8 µM), inactives show at the highest dose activity change, negative = cytotoxicity, actives largely listed as inhibitors | 22% of 640 active;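 also: potency is read from the fitted curve at half-maximal effect; 44 h compound exposure; % is scaled to controls: 0 for no effect and ±100 for the full control effect; nearly all actives have a fitted effect of over 55% in size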
Active calls of the source: *; i = inactive; u = inconclusive; x = not tested or not shown; [ ] = another dose, or the depositor's remark. Most compounds without a hit are left out; they make up all but 7.3% or so of the library. Unless noted, calls follow the shape of the dose curve; as a rule, active = well fitted curve in the direction sought with a large enough effect; inconclusive = small, poorly fitted or top-dose-only effect, or another doubt; inactive = no such curve, though single readings can be large; an effect the other way counts as inactive or inconclusive.

SMILES | FMDV antiviral | HCMV inh | HCV inh | VACV Venus inh | Vaccinia mCherry | HCV confirm | HCV host tox
COC(=O)c1ccc(CN2CCc3ccc(NC(=O)c4ccncc4)cc3C2)cc1 | u | u | 8.91µM* | -20.1% | -4.9% | 14.1µM* | u
CCN(CC)c1ccc(NC(=O)/C=C/c2cc(Br)ccc2OC)cc1 | 0.0% | 9.5 | u | u | -21.0% | 12.5µM* | u
C=C1C=C(C)n2ncc(C(=O)N(CCc3ccccc3)Cc3ccccc3)c2N1 | x | x | x | -10.7% | -12.8% | x | x
CCOc1ccccc1NC(=O)CSc1nnc2[nH]c(=O)cc(-c3ccccc3)n12 | 19.9% | -37.1 | x | -14.5% | -16.9% | x | x
Cc1nc(N2CCOCC2)c2cc(-c3ccccc3)sc2n1 | -24.9% | -27.8 | u | -21.8% | -9.3%[1.46 µM] | x | x
CCn1c(SCC(=O)N/N=C/c2c[nH]c3ccccc23)nnc1-c1ccc(C(C)(C)C)cc1 | u | -74.6* | u | -24.8% | u | x | x
CCCc1cc(=O)oc2c3c(ccc12)OCN(Cc1ccccc1OC)C3 | -16.8% | 4.2 | x | -1.4% | -12.9% | x | x
COc1ccc(-n2nnnc2/C=C/Nc2cc(C(F)(F)F)ccc2OC)cc1 | -14.6% | 33.0 | u | x | x | x | x
Cc1cc(N2CC(C)OC(C)C2)n2cc(-c3ccccc3)nc2n1 (stereo unspecified) | 3.8% | -98.5* | -18.4% | -2.2% | i | x | x
COC(=O)c1cc2ccsc2n1CC(=O)Nc1cc(Cl)ccc1OC | x | -96.5* | 3.16µM* | u | u | 7.91µM* | 14.1µM*
CNc1ccc2nc3ccccc3[n+](C)c2c1 | -17.4% | -100.9* | 3.16µM* | 367.4% | 136.6% | 12.5µM* | 14.1µM*
CCOc1ccc(S(=O)(=O)NCc2ccncc2)cc1 | -13.6% | -95.9* | u | x | x | 0.281µM* | 0.25µM*
COc1ccccc1NC(=O)C(C)OC(=O)c1cc2ccccc2[nH]1 (stereo unspecified) | u | 4.7 | u | x | x | 7.91µM* | 17.7µM*
O=C(CCN1CCN(c2ccccc2)CC1)Nc1cccc(Br)c1 | 0.0% | -5.5 | -8.2% | -7.0% | -6.1% | x | x
CCC(C)NC(=O)c1cc2n(n1)CCCN(Cc1ccc(C)cc1)C2=O (stereo unspecified) | -6.7% | -26.7 | x | -1.8% | -17.4% | x | x
CCCCCCCCn1ccc(=N)cc1 | u | u | 0.891µM* | -11.7% | -14.9% | 1.77µM* | 2.23µM*
COc1ccc(NC(=O)CCn2nc(-c3ccc(Cl)cc3)c3ccccc3c2=O)cc1 | -2.5% | -3.0 | x | -22.6% | -19.0% | x | x
O=[N+]([O-])c1ccccc1Oc1ccc(S(=O)(=O)N2CCOCC2)cc1 | u | 2.6 | 7.94µM* | x | x | u | 24.9%
COc1ccc(Nc2cc(C(=O)NCCCN3CCOCC3)c3ccccc3n2)cc1OC | -0.4% | 56.7 | -18.3% | x | x | x | x
CC1(C)CC(=O)C=C(C#CC2CC2)C1 | x | 2.6 | x | x | x | x | x
O=C(NCCc1ccccc1)c1ccc2c(c1)N(Cc1ccccc1)C(=O)c1ccccc1S2=O (stereo unspecified) | 5.1% | -30.8 | x | -2.2%[7.34 µM] | -6.3%[7.34 µM] | x | x
CCCCCn1c(=O)c(C(=O)NCc2ccco2)c(O)c2ccccc21 | -19.1% | -28.6 | u | -9.0% | 3.2% | 25µM* | u
Cc1ccc(NC(=O)CCn2cnc3onc(-c4ccc(F)cc4)c3c2=O)c(Br)c1 | 0.0% | 0.2 | x | 0.4% | -8.9% | x | x
O=C(NN=Cc1ccc2c(c1)OCO2)NN=Cc1ccc2c(c1)OCO2 | 14.2% | 5.0 | 14.5% | -11.8% | -17.5% | x | x
CC(OC(=O)c1ccc(Cl)cc1)C(=O)NCc1ccc2c(c1)OCO2 (stereo unspecified) | -20.3% | -16.1 | 3.6% | x | x | x | x
SMILES | FMDV antiviral | HCMV inh | HCV inh | VACV Venus inh | Vaccinia mCherry | HCV confirm | HCV host tox
Cc1ccc(S(=O)(=O)NCc2ccncc2)cc1 | 2.0% | u | 2.82µM* | u | -24.5% | 2.23µM* | 8.87µM*
CC(=O)OC1CCC23CC1(C)CCC2C(C)(C)CC3OC(C)=O (stereo unspecified) | -8.4% | x | x | 2.7% | -9.2% | x | x
CS(=O)(=O)c1oc(-c2ccc(F)cc2)nc1S(=O)(=O)c1ccc(Cl)cc1 | 25.1µM* | -96.2* | x | u | u | x | x
O=S(=O)(c1ccc(SCCOc2ccc(Cl)cc2)nc1)N1CCCC1 | u | -0.7 | u | x | x | x | x
Cc1ccc(CN2CCOc3ccc(CN4CCN(CCO)CC4)cc3C2)s1 | -5.1% | x | x | -3.4% | -1.0% | x | x
c1ccc(-c2cccc(-c3ccccn3)n2)nc1 | 9.5% | -100.8* | 5.62µM* | x | x | 3.53µM* | 3.53µM*
CCOC(=O)c1ccc(NC(=O)c2nn(C)c3c2COc2ccccc2-3)cc1 | -3.9% | -29.8 | x | -17.5% | -25.3% | x | x
COc1ccc(Cl)cc1NC(=O)Cn1cc(C(=O)c2ccncc2)c(=O)c2cc(C)ccc21 | -12.8% | 22.0 | x | -5.7%[7.34 µM] | -10.8%[7.34 µM] | x | x
CCc1nnc(NC(=O)c2ccc(OC)cc2OC)s1 | x | 79.0 | 8.91µM* | -8.1% | -1.8% | -19.3% | -31.8%
CCn1c(SCC(=O)N/N=C/c2ccccc2OCC(=O)O)nnc1-c1ccccc1 | -20.9% | x | 9.6% | x | x | x | x
COc1ccccc1NC(=O)Cn1c(=O)n(-c2ccc(C)cc2)c(=O)c2c1cnn2C | -26.4% | 17.2 | x | -0.5% | 1.7% | x | x
Cc1ccc(NC(=O)COc2ccc(-c3nn(C)c(=O)c4ccccc34)cc2)cc1 | u | -6.9 | x | u | u | x | x
CN1CCN(CC#CCn2c3ccccc3c3ccccc32)CC1 | 9.4% | -4.0 | 3.98µM* | -30.0% | u | 7.05µM* | 12.6%
Cn1cc(/C=C/c2ccnc3ccccc23)c2ccccc21 | x | x | x | 72.2% | u | x | x
CCOc1ccccc1NC(=O)/C=C/c1ccccc1[N+](=O)[O-] | -17.3% | 7.6 | u | -12.7% | i | u | 26.7%
COc1cccc(NC(=O)c2ccc(CN3CCOCC3)cc2)c1 | -5.3% | 196.2 | u | 0.9% | x | x | x
COc1ccc(NC(=O)C2CCCN2C(=O)Nc2ccccc2)cc1OC (stereo unspecified) | 10.5% | 36.3 | u | x | x | x | x
CSc1nc2nccc(-c3ccc(Cl)cc3)n2n1 | 0.0% | -25.0 | 7.1% | -22.3% | x | x | x
O=C(Cn1c(=O)n(CCc2ccccc2)c(=O)c2cccnc21)Nc1ccc(F)cc1 | -9.6% | 34.6 | x | 4.7% | -13.4% | x | x
O=S(=O)(c1ccc(SCCOc2ccc(Br)cc2)nc1)N1CCCC1 | -19.2% | u | 5.62µM* | -20.4% | i | x | x
CC(C)(C)NC(=O)C(c1cccc2ccccc12)n1c(=O)c(-c2cc3ccccc3[nH]2)nc2ccccc21 (stereo unspecified) | -6.8% | 9.9 | x | -6.1% | -0.3% | x | x
Cc1ccc2c(c1)-c1cc(C)ccc1C2=O | 5.3% | 9.4 | u | -3.9% | -1.9% | 22.3µM* | 10.0%
CCOCCCn1c(=N)c(C(N)=S)cc2c(=O)n3cccc(C)c3nc21 | -24.2% | -16.5 | u | x | x | 19.9µM* | -98.2%
